Screens as filed in PubChem BioAssay.
Pf Dd2 inh: inhibitors of Plasmodium falciparum Dd2 growth. AID 1347417. Potency, µM (titrated, usually from 28.9 µM), inactives show top-dose activity, negative = inhibition, usual class: inhibitors. hit rate 4.3% among 120,000. P. falciparum Dd2 growth, SYBR Green, 72 h; active = well fitted inhibition curve with a large enough effect;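 also: plate controls were DMSO vehicle for no effect and reference drug for full effect; nearly all actives have a fitted effect of over 65% in size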
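Infected erythrocytes (Dd2, 0.3% parasitemia, 2.5% hematocrit final) are added to compound in RPMI-1640/Albumax II medium, grown 72 h at 37C in low oxygen, then lysed with saponin/Triton-X containing SYBR Green and read by fluorescence.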
Active calls of the source: *; i = inactive; [ ] = dose if it differs, or a comment. The full list was thinned out, with hits kept by preference. Potency is read from the fitted curve at half-maximal effect.

SMILES | Pf Dd2 inh
Cc1nn2c(c1-c1ccccc1Oc1ccccc1)N(C(=O)Cc1ccc3c(c1)OCO3)CCC2 | -9%
O=C(NCc1ccccc1)c1ccc2nccn2c1 | -13%[44.1 µM]
Cc1cc(C)n(CCC(=O)NCC2CCN(c3cc(-c4ccccc4)[nH]n3)CC2)n1 | 11µM*
CCN(CC)CCn1c(=N)n(CCOc2ccccc2Cl)c2ccccc21 | 4.5µM*
CC(C)(C)c1ccc(-c2cc(C[C@H]3CNCC[C@H]3CC(=O)Nc3ccccc3)no2)cc1 | -25%[44.1 µM]
COc1cc(N2C(=O)CSC23C(=O)N(Cc2ccc(C)cc2)c2ccccc23)cc(OC)c1OC (configuration not stated) | -18%
N#Cc1cccc(CN2CCc3nc(N4CCOCC4)[nH]c(=O)c3CC2)c1 | i[5.79 µM]
CCCN(CC1CCOC1)S(=O)(=O)c1ccc(F)cc1 (configuration not stated) | 34%[5.79 µM]
COCCN1Cc2[nH]nc(-c3ccc(OC)c(OC)c3)c2CC1=O | i
O=C(NCc1ccc(F)cc1F)C1CCN(C(=O)c2ncn3c2COC(c2ccccc2)C3)CC1 (configuration not stated) | i
Cc1cc2c(n1-c1ccc(C(=O)NCC(C)c3ccccc3)cc1)CCCC2 (configuration not stated) | 10µM*
c1cc(-c2cc(-c3ccc4cn[nH]c4c3)cn3cncc23)ccn1 | -2%[44.1 µM]
COc1cncc([C@@H](NS(=O)(=O)c2cnn(C)c2)C2CC(O)C2)c1 (some centres not stated) | -1%
COc1ccc(N2C(=O)C3(CCCCC3)C2C(=O)NCCN2CCc3ccccc3C2)cc1 (configuration not stated) | 8.9µM*
O=C(c1ccccc1F)N1CCC2(C1)C(=NC1CCCCC1)NC(=O)N2c1cc(F)cc(F)c1 (configuration not stated) | -4%
CNC(=O)c1nnn2cc(C)[nH]c(=O)c12 | 53%
COCCNC(=O)C[C@@H]1C[C@H]2O[C@H](CNC(=O)NC3CCC3)[C@@H](O)[C@H]2O1 | 29%[44.1 µM]
CCc1nc2c(c(-c3ccc(Cl)cc3)n1)CCN(CCC(C)C)CC2 | -19%
O=C1NCCCCCN(C(=O)Cc2cccc(F)c2)[C@H]2CCC[C@@H]12 | -8%
CN(Cc1ccc(-c2ccccc2)cc1)Cc1cccc(OC(F)(F)F)c1 | 10%
CCCOC(=O)c1cccc(Nc2nc(C(=O)OCC)nc3ccccc23)c1 | 5.6µM*
CCC(Sc1nc2ccccc2c2nc(CCn3cncc3C)nn12)C(=O)Nc1cccc(OC)c1 (configuration not stated) | 7.1µM*
COc1ccc(CCNC(=O)c2ccc(Cn3c(=O)c4ccccc4n(Cc4ccc(C)cc4)c3=O)cc2)cc1OC | 21%
CCC(C)NC(=O)C(NC(=O)c1cccc(C)c1)C1CCN(C(=O)c2ccccc2F)CC1 (configuration not stated) | i
CCOc1ccccc1NC(=O)Cn1c(-c2ccccc2)nc(C)cc1=O | 1.6µM*
SMILES | Pf Dd2 inh
CCn1c(NCc2ccc(OC)c(OC)c2)nc2ccccc21 | -5%
COc1cccc(C(=O)N(C)Cc2cccc(C(F)(F)F)c2)c1 | -26%[44.1 µM]
CC(=O)N1CCN(C[C@@H]2C=C(C)[C@H](Cc3nnc(-c4cncn4C)o3)C[C@H]2C(C)C)CC1 | -12%
NCCO[C@H]1C[C@@H](O)C12CCN(Cc1c(Cl)cccc1Cl)CC2 | -14%
Cc1cc(C)n(Cc2cccc(C(=O)N3CCCC(c4ncc[nH]4)C3)c2)n1 (configuration not stated) | 0%
Cc1ccc2c(c1)NC(=O)C(CC(=O)Nc1cc(Cl)ccc1C)O2 (configuration not stated) | 2%
Cc1ccc(C2Cn3nnc(-c4noc(-c5cccc(N(C)C)c5)n4)c3CO2)cc1 (configuration not stated) | -9%
COc1ccc(NC(=O)CN2C(=O)NC3(CCC(C(C)(C)C)CC3)C2=O)cc1 (configuration not stated) | -10%
FC(F)(F)c1ccc(N2C3CCC2CN(Cc2ccc(-c4ccccc4)cc2)C3)cc1 | i
COc1cc(NC(=O)N2CCCC(Cn3cnc4cccnc43)C2)cc(OC)c1 (configuration not stated) | -27%
CC(=O)N1CC2(CCCCN2Cc2ccc(Cl)cc2)Cc2ccccc21 (configuration not stated) | 4%
CCOC(=O)C1=C(C)N=C2SC=C(CC(=O)N3CCOCC3)N2C1c1cccc(OC)c1OC (configuration not stated) | i
C[C@@H]1CN(Cc2noc(C3CCCC3)n2)CC[C@@]1(O)C1CCC1 | -24%
COc1ccc(-c2nc3ccc(C)cn3c2Nc2ccc3c(c2)OCO3)cc1 | 17%
COc1ccc(C(=O)N2CCCC(CO)CCNC(=O)CC2)c(OC)c1 (configuration not stated) | -15%
CC1(C)CN(C(=O)c2ccc(Oc3ccccc3)o2)CC1(C)O (configuration not stated) | -22%
Cc1ccsc1C(=O)N1CCC2(CC1)CC(N(Cc1ccc(F)cc1)C1CC1)CCO2 (configuration not stated) | 10µM*
COC(=O)COc1ccc(-c2nnc(Nc3ccc(O)cc3)c3ccccc23)cc1 | i
COC[C@@H]1CN(Cc2ccc(OC)cc2OC)C[C@H]1c1nc(C)no1 | -5%
Cc1ccc(CN2C(=O)[C@@H]3C[C@@H](O)CN3C3(CN(Cc4ccccc4Cl)C3)C2=O)o1 | -23%[44.1 µM]
CN(C)CCCC(=O)NC[C@@H]1CC[C@H]2C[C@@H]1C2(C)C | 10µM*
Cc1ccc(-n2ncc(C(=O)NCCCN3CCCCC3)c2C2CCN(C(=O)OC(C)(C)C)CC2)cc1 | 10µM*
COc1ccc(C(CC(=O)N2CCCC2)c2c[nH]c3ccccc23)cc1 (configuration not stated) | -7%
Cc1nc(-c2ccc(Cl)cc2)n(CC(=O)N2CCN(c3ccc(F)cc3)CC2)c(=O)c1CCO | i
O=C(C1CC1)N1CCCCCCn2c(nnc2-c2ccc(F)cc2)CC1 | -15%
SMILES | Pf Dd2 inh
CC(C)N1CCOC(CC(=O)NCc2cc(N3CCOCC3)ncn2)C1 (configuration not stated) | -7%
Cc1cn2nnc(C(=O)NCC3CC3)c2c(=O)[nH]1 | 42%
CCOC(=O)c1c(NC(=O)c2ccccc2OCC)sc2c1CCC(CC)C2 (configuration not stated) | 89%
O=C(c1ccc(F)cc1)c1cn(Cc2ccccc2F)c2cc3c(cc2c1=O)OCCO3 | 61%[5.79 µM]
O=c1c2c(CO)c(-c3ccc(F)cc3)nn2ccn1CCOc1ccccc1 | i
Cc1cccc(NC(=O)C(=O)NCC(c2cccnc2)N2CCN(Cc3ccccc3)CC2)c1 (configuration not stated) | 7.9µM*
COc1cc(NC(=O)Cn2c(N3CCN(c4ccccc4)CC3)nc(C)cc2=O)cc(OC)c1 | 6.3µM*
COc1ccc(-c2ccnc(N[C@H]3CO[C@H]4[C@@H]3OC[C@@H]4NC(=O)Nc3cccc(C#N)c3)n2)cc1 | -29%
O=C(Nc1cccc(C(F)(F)F)c1)N[C@@H]1C[C@H](CO)[C@@H](O)[C@H]1O | -15%[44.1 µM]
Cc1ccc(C)c(C(=O)N2C[C@@H](CO)[C@H](c3ccncc3)C2)c1 | i
COc1ccccc1N1CCN(C(=O)c2cc3c(-c4ccccc4F)nn(C)c3s2)CC1 | 11µM*
Cc1cc(C)cc(NC(=O)C2CCN(C(=O)c3cnn(-c4ccccc4)c3-n3cccc3)CC2)c1 | 10%
Cc1ccccc1C(=O)N1CCC2(CC1)CN(c1ncccn1)CC2CO (configuration not stated) | 20%
CC(C)(C)C(=O)Nc1nc2c(s1)C[C@@H]1[C@](C)(CO)[C@H](O)CC[C@@]1(C)[C@@H]2CC(=O)Nc1cccc(O)c1 | 8.9µM*
CC(C)CCNC(=O)c1cnc2n1CCN(Cc1ccc(C(C)C)cc1)CC2 | -16%[44.1 µM]
COc1ccc(C(=O)N2C[C@@H](Oc3cccnc3)C[C@H]2C(N)=O)c(OC)c1 | 8%
Cc1ccc(Nc2c(-c3ccc(C)cc3)nc3c(C)cccn23)cc1 | -29%
COc1ccc(N2CC3CCC(C2)N3Cc2cccc(-c3cccnc3)c2)cc1 | 11µM*
C[C@@H](O)CNc1nccc(C2(c3ccccc3Cl)CCNCC2)n1 | -11%
Cc1cc(C(=O)N2CCOC[C@H](Oc3ccc(S(C)(=O)=O)cc3)C2)no1 | 2%[44.1 µM]
CCOc1ccc(CN(CCc2ccc3c(c2)OCO3)Cc2ccc(C)cc2)cc1 | 10µM*
